Reference: PubChem BioAssay (EPA / NIEHS)
Calls of active or inactive are those of the source. How the source made its calls: active means hit-call score of the fitted dose curve at least 0.9, where 1 is the maximum; inactive means score below 0.9.

Experiments:
[1] = read-out: Interleukin-6 (IL6), IL6 (gene 3569); assay: BSK_CASM3C_IL6: BioMAP Diversity Plus: CASM3C Assay for Interleukin-6 (IL6) Biomarker Activity for (AID 2283040); conditions: primary human coronary artery smooth muscle cells; actives raise or lower the signal
[2] = read-out: Tissue plasminogen activator (tPA), PLAT (gene 5327); assay: BSK_BE3C_tPA: BioMAP Diversity Plus: BE3C Assay for Tissue plasminogen activator (tPA) Biomarker Activity (AID 2283041); conditions: primary human bronchial epithelial cells; actives raise or lower the signal
Outline: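 tPA measured by ELISA 24 h after dosing human primary bronchial epithelial cells (BE3C system). Changes in either direction were fitted against DMSO. Parallel cultures were stained with SRB to flag overt cytotoxicity.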

[3] = read-out: Interleukin-8 (IL8), CXCL8 (gene 3576); assay: BSK_CASM3C_IL8: BioMAP Diversity Plus: CASM3C Assay for Interleukin-8 (IL8) Biomarker Activity (AID 2283042); conditions: primary human coronary artery smooth muscle cells; actives raise or lower the signal;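 further: IL-8 protein level quantified by ELISA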
[4] = read-out: Human Leukocyte Antigen - DR isotype (HLADR), HLA-DRA (gene 3122); assay: BSK_CASM3C_HLADR: BioMAP Diversity Plus: CASM3C Assay for Human Leukocyte Antigen - DR isotype (HLADR) Biomarker Activity (AID 2283043); conditions: primary human coronary artery smooth muscle cells; actives raise or lower the signal;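 further: cell-surface HLA-DR protein level quantified by ELISA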
[5] = read-out: Macrophage colony-stimulating factor (MCSF), CSF1 (gene 1435); assay: BSK_CASM3C_MCSF: BioMAP Diversity Plus: CASM3C Assay for Macrophage colony-stimulating factor (MCSF) Biomarker Activity (AID 2283044); conditions: primary human coronary artery smooth muscle cells; actives raise or lower the signal;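 further: M-CSF protein amount quantified by ELISA after 24 h exposure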
[6] = read-out: Low-density lipoprotein receptor (LDLR), LDLR (gene 3949); assay: BSK_CASM3C_LDLR: BioMAP Diversity Plus: CASM3C Assay for Low-density lipoprotein receptor (LDLR) Biomarker Activity (AID 2283045); conditions: primary human coronary artery smooth muscle cells; actives raise or lower the signal;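 further: LDLR protein level on the cell surface quantified by ELISA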
[7] = read-out: Monocyte Chemoattractant Protein-1 (MCP1), CCL2 (gene 6347); assay: BSK_CASM3C_MCP1: BioMAP Diversity Plus: CASM3C Assay for Monocyte Chemoattractant Protein-1 (MCP1) Biomarker Activity (AID 2283046); conditions: primary human coronary artery smooth muscle cells; actives raise or lower the signal;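 further: MCP-1 level quantified by ELISA 24 h after dosing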
[8] = BSK_CASM3C_Proliferation: Cell Proliferation Assessment in the BioMAP Diversity Plus: CASM3C Assay (AID 2283047); conditions: primary human coronary artery smooth muscle cells;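 further: sulforhodamine B total protein stain as relative cell number at 560 nm; sub-confluent cells exposed 48 h before staining; fitted both ways against DMSO so gain or loss of cell number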
[9] = read-out: Monokine induced gamma interferon (MIG), CXCL9 (gene 4283); assay: BSK_CASM3C_MIG: BioMAP Diversity Plus: CASM3C Assay for Monokine induced gamma interferon (MIG) Biomarker Activity (AID 2283048); conditions: primary human coronary artery smooth muscle cells; actives raise or lower the signal;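 further: MIG protein level measured by ELISA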
[10] = read-out: serum amyloid A (SAA), SAA1 (gene 6288); assay: BSK_CASM3C_SAA: BioMAP Diversity Plus: CASM3C Assay for serum amyloid A (SAA) Biomarker Activity (AID 2283049); conditions: primary human coronary artery smooth muscle cells; actives raise or lower the signal;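 further: SAA protein level quantified by ELISA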

Measured: AC50

C=CC(=O)OCC(CC)(COC(=O)C=C)COC(=O)C=C
active: [1] 2.11 µM | [2] 5.46 µM | [3] 6.3 µM | [4] 1.46 µM | [5] 1.98 µM | [7] 2.54 µM | [8] 2.84 µM | [9] 2.82 µM | [10] 0.624 µM
inactive: [6]

Cc1ccc([N+](=O)[O-])cc1C
inactive: all assays above

CCN(CC)c1ccccc1
inactive: all assays above

O=P1(N(CCCl)CCCl)NCCCO1 (configuration not stated)
inactive: all assays above

Cc1ccc(O)cc1C
active: [7] 0.658 µM
inactive: all other assays above

Cc1ccc(N)cc1N
inactive: all assays above

ClC(Cl)c1ccccc1
inactive: all assays above

c1nc[nH]n1
inactive: all assays above

COP(N)(=S)OC
inactive: all assays above

CCCCC(CC)COC(=O)c1c(Br)c(Br)c(Br)c(Br)c1C(=O)OCC(CC)CCCC (configuration not stated)
active: [10] 14.7 µM
inactive: all other assays above

O=S1(=O)OCC2C(CO1)C1(Cl)C(Cl)=C(Cl)C2(Cl)C1(Cl)Cl (configuration not stated)
active: [4] 32.7 µM | [5] 7.85 µM | [8] 20 µM | [10] 23.2 µM
inactive: all other assays above

O=C(O)C(F)(F)C(F)(F)C(=O)O
inactive: all assays above

Cc1cccc(N)c1
inactive: all assays above

NC(=O)C(F)(F)C(F)(F)F
inactive: all assays above

CCCN(CCC)c1c([N+](=O)[O-])cc(C(C)C)cc1[N+](=O)[O-]
active: [6] 20 µM | [8] 31.7 µM
not listed: [4]
inactive: all other assays above

FC(F)(F)C(F)(C(F)(F)F)C(F)(F)C(F)(F)CC1CO1 (configuration not stated)
inactive: all assays above

Cc1c([N+](=O)[O-])cc2c(c1[N+](=O)[O-])C(C)(C)CC2(C)C
active: [2] 10.6 µM | [4] 1.74 µM | [5] 0.378 µM | [6] 5.44 µM
inactive: all other assays above

CCC(C)(C)c1ccc(O)cc1
inactive: all assays above

CC(Cl)CN(C)C (configuration not stated)
inactive: all assays above

O=P(Oc1ccccc1)(Oc1ccccc1)Oc1ccccc1
active: [6] 29.5 µM | [8] 26 µM
inactive: all other assays above

CCOP(=S)(OCC)SCS(=O)(=O)CC
inactive: all assays above

O=[N+]([O-])c1ccccc1
inactive: all assays above

N#Cc1cc([N+](=O)[O-])ccc1N
inactive: all assays above

OCC1CO1 (configuration not stated)
inactive: all assays above

ClC(Cl)(Cl)c1ccccc1
inactive: all assays above

CC(Cc1ccc(OCC(=O)O)cc1)NCC(O)c1csc(C(F)(F)F)n1 (configuration not stated)
inactive: all assays above

CC(C)(C)OOC(C)(C)C
inactive: all assays above

OCC(F)(F)OC(F)(F)C(F)(F)OC(F)(F)CO
inactive: all assays above

O=S(=O)(F)C(F)(F)C(F)(F)C(F)(F)C(F)(F)C(F)(F)C(F)(F)C(F)(F)C(F)(F)F
inactive: all assays above

O=C(O)C(F)(F)OC(F)(F)C(F)(F)OC(F)(F)C(=O)O
inactive: all assays above

N#Cc1c(-c2ccc(Cl)cc2)[nH]c(C(F)(F)F)c1Br
active: [1] 1.18 µM | [3] 0.277 µM | [4] 0.36 µM | [5] 20 µM | [6] 20 µM | [7] 0.0939 µM | [8] 0.779 µM | [9] 11.5 µM | [10] 6.57 µM
inactive: [2]

O=P(OCC(Br)CBr)(OCC(Br)CBr)OCC(Br)CBr (configuration not stated)
active: [8] 3.51 µM
not listed: [6]
inactive: all other assays above

O=C(O)C=CC(F)(C(F)(F)F)C(F)(F)F
inactive: all assays above

Nc1ccc([N+](=O)[O-])cc1Cl
inactive: all assays above

O=c1ssc(Cl)c1Cl
active: [1] 4.33 µM | [2] 7.68 µM | [4] 3.54 µM | [5] 5.46 µM | [7] 5.7 µM | [8] 1.69 µM | [9] 24.4 µM | [10] 1.4 µM
inactive: [3] | [6]

CCCCN(CCCC)SN(C)C(=O)Oc1cccc2c1OC(C)(C)C2
active: [4] 29.1 µM | [5] 11.4 µM | [6] 36.6 µM | [8] 27.1 µM | [10] 31.3 µM
inactive: all other assays above

CCNc1nc(Cl)nc(NC(C)(C)C)n1
active: [8] 4.52 µM
inactive: all other assays above

Cc1ccc2c(c1N)C(=O)c1ccccc1C2=O
not listed: [5]
inactive: all other assays above

CN(C)C(=O)Cl
inactive: all assays above

CCOP(=S)(OCC)SCn1nnc2ccccc2c1=O
active: [6] 32.3 µM | [8] 20 µM
inactive: all other assays above

CCCCc1ccccc1
inactive: all assays above

CCOP(=S)(Oc1ccc([N+](=O)[O-])cc1)c1ccccc1 (configuration not stated)
active: [2] 2.17 µM | [4] 14.2 µM | [6] 20 µM | [8] 20 µM
inactive: all other assays above
